From PubChem BioAssay
An excerpt weighted towards active compounds, which were near 19% of everything screened.
ASM inhibitor = inhibitors of human secretory acid sphingomyelinase; placental ASM, HMU-PC fluorogenic substrate, 60 min; Potency, µM (top dose mostly 57.5 µM), hits mostly inhibitors; 340,000 tested, 0.006% active
Target sequence (P17405 47-631 limits assumed): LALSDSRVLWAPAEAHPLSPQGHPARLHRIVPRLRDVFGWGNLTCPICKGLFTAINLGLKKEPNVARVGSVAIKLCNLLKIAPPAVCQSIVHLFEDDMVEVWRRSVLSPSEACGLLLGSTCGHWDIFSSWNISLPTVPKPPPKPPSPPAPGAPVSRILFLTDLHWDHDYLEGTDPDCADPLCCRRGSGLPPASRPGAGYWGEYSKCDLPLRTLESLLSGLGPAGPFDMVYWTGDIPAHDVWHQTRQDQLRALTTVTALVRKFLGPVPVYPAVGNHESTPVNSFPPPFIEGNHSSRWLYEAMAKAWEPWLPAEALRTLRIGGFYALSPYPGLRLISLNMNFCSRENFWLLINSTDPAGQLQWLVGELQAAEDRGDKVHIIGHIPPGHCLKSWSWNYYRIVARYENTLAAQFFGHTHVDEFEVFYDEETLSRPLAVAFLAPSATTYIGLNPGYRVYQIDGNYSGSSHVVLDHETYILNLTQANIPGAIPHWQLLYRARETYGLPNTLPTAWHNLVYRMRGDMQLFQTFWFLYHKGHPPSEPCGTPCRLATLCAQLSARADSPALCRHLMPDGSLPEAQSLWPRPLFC
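HMU-PC0 cleavage (9 uM final) by human placental ASM, 60 min at 37 °C following 10 min compound exposure at RT; stopped at pH 10, fluorescence Ex 386/Em 447 nm.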
TGFb SMAD3 inh = inhibitors of TGF-b signaling; HepG2 CAGA-GFP TGF-b/SMAD3 reporter, GFP fluorescence, 18 h; TGF-beta stimulated, 500 pg/mL final; Potency, µM (doses to about 46.1 µM), actives largely listed as inhibitors; 410,000 tested, 1.2% active; also: nearly all actives have a fitted effect of over 65% in size
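TGF-beta reporter screen: HEPG2 CAGA-GFP, 1% FBS, 500 pg/mL TGF-beta final, 18 h; per-cell GFP summed per well; curves fitted and categorized by class.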
TDP1 cell CPT = growth inhibition of DT40 Tdp1-/-;hTDP1 cells with camptothecin (screen for TDP1 inhibitors). chicken DT40 Tdp1-/-;hTDP1 cells + 20 nM CPT, ATP luminescence, 48 h. Potency, µM (series often up to 46.2 µM), actives largely listed as inhibitors. 420,000 tested, 12% active. AID 686979; also: nearly all actives have a fitted effect of over 55% in size
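Chicken DT40 Tdp1-/- cells complemented with human TDP1, 400 cells/well, exposed to compounds plus 20 nM camptothecin for at least 48 h at 37 C; viability read as ATP content by CellTiter-Glo luminescence.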
IL-1B inflam inh = inhibitors of inflammasome signaling (IL-1 beta secretion). THP-1 LPS/ATP IL-1B secretion, AlphaLISA, 16 h; active compounds read low. activity change, % at 57.5 µM. 360,000 tested, 4.7% active; in the data active = activity change below about -50%; inconclusive = mostly about -30% to -49%
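THP-1 cells pretreated 1 hr with compounds (up to 57.5 uM final), then stimulated with LPS (250 ng/mL final) plus ATP (1.25 mM final); secreted IL-1B measured by AlphaLISA after 16 hr, decreased signal indicating inhibition.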
HepG2 tox = counter-screen for TGF-b inhibitors: cytotoxicity in HepG2 cells; HepG2 CAGA-GFP viability, ATP luminescence, 18 h; Potency, µM (doses to about 46.1 µM), most hits filed as cytotoxic; 410,000 tested, 0.76% active; AID 588856
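HepG2 CAGA-GFP cells (1000/well, DMEM with 1% FBS) received compound, then TGF-beta at 500 pg/mL final, and were incubated 18 hours at 37 degrees C. Viability was read by CellTiter-Glo luminescence. Media-only wells were set as complete cell-killing and DMSO as no toxicity.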
DT40 TDP1 no CPT = qHTS for Inhibitors of human tyrosyl-DNA phosphodiesterase 1 (TDP1): qHTS in cells in absence of CPT | DT40 Tdp1-/- hTDP1 cells, no CPT, ATP luminescence, 48 h | Potency, µM (doses to about 46.2 µM), usual class: inhibitors | 420,000 tested, 15% active | AID 686978, 2013; also: nearly all actives have a fitted effect of over 55% in size
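Growth kinetics read by CellTiter-Glo luminescence after ≥48 hr at 37 °C. Cells: DT40 Tdp1-/- stably carrying human TDP1, 400 per well, compound exposure in the absence of CPT (DMSO vehicle).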
Large screens that a line does not name were inactive. Unless noted, calls follow the shape of the dose curve; as a rule, active = well fitted curve in the direction sought with a large enough effect; inconclusive = small, poorly fitted or top-dose-only effect, or another doubt; inactive = no such curve, though single readings can be large; an effect the other way counts as inactive or inconclusive.

CCN(CC)c1ccc(/C=C/c2ccnc3ccccc23)cc1	TDP1 cell CPT inconclusive, DT40 TDP1 no CPT 18µM (no result: ASM inhibitor, IL-1B inflam inh)
COc1ccc(-c2cc(=O)c3ccccc3s2)cc1	TDP1 cell CPT inconclusive, IL-1B inflam inh -60, DT40 TDP1 no CPT inconclusive
Cc1cccc(-n2ncc3c2CCCC3NC(=O)C2CCOCC2)c1C (stereo unspecified)	TDP1 cell CPT inconclusive, DT40 TDP1 no CPT 15µM
CCOc1c(C)cnc2c1c(=O)n(Cc1c(F)cccc1Cl)c(=O)n2C	TDP1 cell CPT inconclusive
CCc1ccc(CNC(=O)C2CCN(S(=O)(=O)N3CCCC3)CC2)cc1	none
C=CCN(c1ccc(C(=O)Nc2cccc([N+](=O)[O-])c2)cc1)S(C)(=O)=O	DT40 TDP1 no CPT inconclusive
O=C(Nc1cc(S(=O)(=O)N2CCOCC2)ccc1Cl)c1ccc(=O)[nH]c1	none
COc1ccc(CNCCC(c2ccccc2)c2ccc(OC(C)C)cc2)cc1OC (stereo unspecified)	TGFb SMAD3 inh inconclusive, TDP1 cell CPT 23µM, DT40 TDP1 no CPT 23µM (no result: IL-1B inflam inh)
COC(=O)C1=CN(c2ccc(C)cc2)C(N)=C(C#N)C1c1ccc(OC)cc1 (stereo unspecified)	TDP1 cell CPT inconclusive, DT40 TDP1 no CPT inconclusive (no result: ASM inhibitor, TGFb SMAD3 inh, HepG2 tox)
Cc1ccc(N2C(SCC(=O)O)=NC(=Nc3cccc(C)c3)C23CCCC3)cc1	none
CCOc1ccc2c(c1)-c1c(ssc1=S)C(C)(C)N2C(=O)CSC1=NCCS1	TDP1 cell CPT inconclusive, IL-1B inflam inh -54, DT40 TDP1 no CPT 12µM
CN1CCC(N(C)C(=O)c2cc(-c3ccccc3Cl)nc3ccccc23)CC1	TDP1 cell CPT inconclusive, DT40 TDP1 no CPT inconclusive
CC1(c2ccccc2)CC(C)(C)N2C(=O)/C(=C3\SC(=S)NC3=O)c3cccc1c32 (stereo unspecified)	TDP1 cell CPT 23µM, DT40 TDP1 no CPT 15µM
COc1ccc(CNC(=O)C2CCCN(S(=O)(=O)c3ccc4c(c3)CCCN4C(C)=O)C2)cc1 (stereo unspecified)	TDP1 cell CPT 14.6µM, DT40 TDP1 no CPT 10.3µM
C=CCON1C(=O)C(=O)N(OCC=C)[C@H]2CCCC[C@H]21	none
CC(C)(C)n1ncc2c(=O)n(Cc3ccc(Cl)c(C(F)(F)F)c3)cnc21	none (no result: ASM inhibitor, TDP1 cell CPT, IL-1B inflam inh, DT40 TDP1 no CPT)
O=C1c2cccc(-c3ccc(C(F)(F)F)cc3)c2C2CCCCN12 (stereo unspecified)	TGFb SMAD3 inh inconclusive, TDP1 cell CPT inconclusive, DT40 TDP1 no CPT inconclusive (no result: ASM inhibitor)
CSc1nc(N)nc2c1ncn2CC(=O)N1CCN(Cc2c(C)cc(C)cc2C)CC1	TDP1 cell CPT 1.8µM, DT40 TDP1 no CPT 0.82µM
CCNC(=S)N1CCN(c2cccc(C(F)(F)F)c2)CC1	TDP1 cell CPT 14.6µM, DT40 TDP1 no CPT 13µM
O=C(N/N=C/c1c(O)ccc2ccccc12)Nc1ccccc1	TDP1 cell CPT 26µM, DT40 TDP1 no CPT 15µM
COC(=O)C1=C(Cn2cnc3ccccc32)NC(=O)NC1c1cc(C)ccc1C (stereo unspecified)	TDP1 cell CPT inconclusive, DT40 TDP1 no CPT inconclusive
Cc1cccc(C)c1NC(=O)Cn1c(=O)n(Cc2ccc3c(c2)OCO3)c(=O)c2oc3ccccc3c21	TDP1 cell CPT 5.2µM, DT40 TDP1 no CPT 4.6µM (no result: ASM inhibitor, IL-1B inflam inh)
